Entries with a potency or affinity are not part of this list. Inconclusive results are not listed. The source made the active and inactive calls. No rule for the calls is given here.
target: Cyclin-dependent kinase 5 activator 1 (Homo sapiens) + Cyclin-dependent kinase 5 (Homo sapiens) (UniProt Q15078+Q00535); experiment: CDK5/p35 kinase inhibitors, dose response, biochemical, cherry-picked samples, set 2 (AID 504545); details: biochemical plate reader; series mostly up to 30 µM; activity change, negative = inhibition: at the top concentration
Sequence (Q00535 whole entry, looked up): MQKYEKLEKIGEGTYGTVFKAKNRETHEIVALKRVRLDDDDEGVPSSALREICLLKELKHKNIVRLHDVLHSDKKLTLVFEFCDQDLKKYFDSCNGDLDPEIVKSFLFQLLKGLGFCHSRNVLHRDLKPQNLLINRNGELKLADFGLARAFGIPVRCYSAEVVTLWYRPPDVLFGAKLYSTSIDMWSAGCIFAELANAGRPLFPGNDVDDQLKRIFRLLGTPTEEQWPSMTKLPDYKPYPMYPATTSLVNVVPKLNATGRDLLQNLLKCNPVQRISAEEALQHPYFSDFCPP
Sequence (Q15078 whole entry, looked up): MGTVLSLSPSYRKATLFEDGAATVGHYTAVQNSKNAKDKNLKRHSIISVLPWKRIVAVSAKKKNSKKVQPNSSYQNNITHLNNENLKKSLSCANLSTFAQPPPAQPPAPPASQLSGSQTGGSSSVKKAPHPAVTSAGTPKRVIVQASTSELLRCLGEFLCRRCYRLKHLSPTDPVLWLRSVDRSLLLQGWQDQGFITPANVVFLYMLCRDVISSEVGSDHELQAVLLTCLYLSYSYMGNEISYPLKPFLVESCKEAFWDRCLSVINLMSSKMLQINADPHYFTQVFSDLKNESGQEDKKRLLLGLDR

Activity change, negative = inhibition, inactive:
CC(C)(C)N=Cc1c(O)ccc2oc3c(c12)CCCC3 -1.17%
Cc1ccc2nc(Cl)c(C#N)cc2c1 8.05%
O=C(NNC(=O)c1cccs1)c1ccccc1 -8.86%
S=C(c1ccc(OCc2ccccc2)cc1)N1CCCC1 -1.92%
COc1cccc(OC)c1C(=O)N1CCN(c2ccccn2)CC1 7.96%
CC(C)=CCNc1ncnc2c1c(C#N)cn2C1OC(CO)C(O)C1O (centres undefined) -10.9%
COc1ccc(C(=O)N2CCN(c3ccccn3)CC2)cc1 7.99%
Cc1ccc(Nc2nc(NCCO)nc3c2cnn3C)cc1Cl -6.44%
COc1ccc2ccc3ccc(OC)c(OC(C)=O)c3c2c1 -3.35%
Cc1cccc(/N=C/c2c(O)ccc3oc4c(c23)CCCC4)n1 4.05%
COc1cc(OC)cc(C(=O)NNC(=O)c2ccccn2)c1 6.58%
CCNc1nc(Nc2ccc(C)c(Cl)c2)c2cnn(C)c2n1 10.2%
Cc1nn(-c2ccccn2)c2c1C(=O)CC(C)(C)C2Br (centres undefined) 5.29%
CC(C)C[C@H](CO)Nc1nc(N(C)c2cccc(Cl)c2)c2ncn(C(C)C)c2n1 15.1%
COc1ccc(Nc2nccc(-c3ccc([N+](=O)[O-])cc3)n2)cc1 -9.28%
CCOc1cc(C(=O)N2CCN(c3ccccn3)CC2)cc(OCC)c1OCC 3.8%
COc1cccc(C(=O)N2CCN(c3ccccn3)CC2)c1 11.5%
COc1ccc2nc(C)cc(Nc3ccc(C)cc3)c2c1 7.73%
Clc1cncc(Cl)c1N/N=C/c1ccccc1 8.75%
CCc1cc(C(=O)c2ccc(OC)cc2)c(N)s1 13%
Cc1ccc2[nH]c(C(F)(F)F)cc(=O)c2c1 12.4%
COc1cc(OC)c(C(=O)N2CCN(c3ccccn3)CC2)cc1OC 4.37%
O=C(NNC(=O)c1ccco1)c1ccccc1 1.86%
Clc1cnc(N/N=C/c2ccncc2)c(Cl)c1 -12.7%
Oc1ccc(/C=N/Nc2cccc(Cl)n2)c(O)c1 -0.378%
COc1ccc(C(=O)c2sc(Nc3ccccc3F)nc2N)cc1 -8.79%
CC(=O)[C@H]1CC[C@H]2[C@@H]3CC=C4C[C@@H](OS(=O)(=O)O)CC[C@]4(C)[C@H]3CC[C@]12C -5.29%
O=C(c1ccc2c(c1)OCO2)N1CCN(c2ccccn2)CC1 13.9%
Clc1ccc(N/N=C/c2ccncc2)cc1Cl -9.21%

From PubChem BioAssay AID504545 (Broad Institute, 2011)
